Inconclusive results are not listed. The source made the active and inactive calls. Calls come from the whole dose curve; as a rule, active = well fitted curve in the direction sought with a large enough effect in the repeat runs; inconclusive = weak or mixed curves; inactive = no such curve, though single readings can be large; an effect the other way counts as inactive or inconclusive.
Tested on: not listed separately
Assay: qHTS assay to identify aromatase inhibitors - cell viability counter screen (AID 743084);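 note: cells stimulated with testosterone during compound exposure; nearly all actives have a fitted effect of over 55% in size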
Conditions: MCF-7 aro ERE viability, CellTiter-Fluor, 24 h; series mostly up to 70.3 µM; activity change, negative = cytotoxicity: at the top concentration
% is set by controls: 0 for no effect and ±100 for the full control effect.

| SMILES | activity change, negative = cytotoxicity | Potency |
| --- | --- | --- |
| CN1CCN(C(=O)O[C@H]2c3nccnc3C(=O)N2c2ccc(Cl)cn2)CC1 | -10.2% (inactive) |  |
| CC(COc1ccc(Oc2ccccc2)cc1)Oc1ccccn1 (stereo not drawn) | 16.1% (inactive) |  |
| CCN(Cc1ccc(Cl)nc1)/C(=C/[N+](=O)[O-])NC | 4.35% (inactive) |  |
| CCCSP(=S)(OCC)Oc1ccc(Cl)cc1Cl (stereo not drawn) | -3.94% (inactive) |  |
| CC1CCCCC1NC(=O)Nc1ccccc1 (stereo not drawn) | 2.13% (inactive) |  |
| NC(=O)c1cc([N+](=O)[O-])cc([N+](=O)[O-])c1 | 5% (inactive) |  |
| Cc1nnc2n1-c1sc(CCC(=O)N3CCOCC3)cc1C(c1ccccc1Cl)=NC2 |  | inactive |
| CC(CCc1ccccc1)NC(C)C(O)c1ccc(O)cc1 (stereo not drawn) | -1.82% (inactive) |  |
| Cc1cccc(C#N)c1 | -11.9% (inactive) |  |
| ClC(Cl)Br | -28.3% [at 95 µM] (inactive) |  |
| c1cc2c(c(N3CCNCC3)c1)OCCO2 | 3.92% (inactive) |  |
| CN1C(=S)CN=C(c2ccccc2)c2cc(Cl)ccc21 | 15% (inactive) |  |
| CC1(C)C(=O)NC(=O)NC1=O | 4.02% (inactive) |  |
| CS(=O)(=O)c1cc(C(F)(F)F)ccc1C(=O)c1cnoc1C1CC1 | 7.16% (inactive) |  |

Target: Aryl hydrocarbon receptor (Homo sapiens) (UniProt P35869)
Sequence (P35869 whole entry, looked up): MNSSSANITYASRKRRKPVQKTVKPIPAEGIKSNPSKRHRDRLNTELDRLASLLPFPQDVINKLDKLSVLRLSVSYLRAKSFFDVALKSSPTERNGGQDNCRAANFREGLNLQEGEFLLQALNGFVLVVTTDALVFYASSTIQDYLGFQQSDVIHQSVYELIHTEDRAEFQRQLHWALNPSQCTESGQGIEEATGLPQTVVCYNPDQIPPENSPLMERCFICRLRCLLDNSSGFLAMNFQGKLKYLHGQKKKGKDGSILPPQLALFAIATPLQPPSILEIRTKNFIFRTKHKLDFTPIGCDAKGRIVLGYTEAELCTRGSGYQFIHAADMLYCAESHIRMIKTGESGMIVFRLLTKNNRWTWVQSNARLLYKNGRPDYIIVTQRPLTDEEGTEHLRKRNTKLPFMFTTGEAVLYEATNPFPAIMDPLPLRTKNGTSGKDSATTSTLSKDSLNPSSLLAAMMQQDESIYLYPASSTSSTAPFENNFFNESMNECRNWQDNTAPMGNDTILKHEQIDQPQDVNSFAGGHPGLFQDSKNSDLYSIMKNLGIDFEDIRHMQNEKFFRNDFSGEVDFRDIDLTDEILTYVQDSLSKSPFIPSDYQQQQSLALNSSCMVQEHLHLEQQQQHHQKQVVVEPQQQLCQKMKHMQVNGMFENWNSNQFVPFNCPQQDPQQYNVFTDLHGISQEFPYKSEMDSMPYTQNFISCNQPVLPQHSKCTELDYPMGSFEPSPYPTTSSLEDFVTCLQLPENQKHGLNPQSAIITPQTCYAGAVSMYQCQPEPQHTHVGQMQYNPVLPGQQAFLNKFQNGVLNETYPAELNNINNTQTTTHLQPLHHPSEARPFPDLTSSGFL
Assay: qHTS assay to identify small molecule that activate the aryl hydrocarbon receptor (AhR) signaling pathway (AID 743085); note: nearly all actives have a fitted effect of over 15% in size; note: potency is the fitted concentration of half-maximal effect;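 for activation: HG2L7.5c1 human HepG2 liver cells with stably integrated DRE-driven firefly reporter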
Conditions: HepG2 AhR-luc (HG2L7.5c1), luciferase, 24 h; series mostly up to 70.3 µM; activation: at the top concentration
Procedure, shortened: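 AhR agonist activity is inferred from enhanced light output of a DRE-controlled firefly luciferase reporter in HepG2 cells, measured with ONE-Glo following 24 h treatment at 37C.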

| SMILES | activation | Potency |
| --- | --- | --- |
| O=[N+]([O-])c1ccc(CBr)cc1 | -0.85% [at 95 µM] (inactive) |  |
| CC(Cl)(Cl)[N+](=O)[O-] | -0.139% (inactive) |  |
| CC(C)CP(=S)(S)CC(C)C | -0.59% (inactive) |  |
| COC(=O)c1c(C(F)F)nc(C(F)(F)F)c(C2=NCCS2)c1CC(C)C | 5.34% (inactive) |  |
| CCS(=O)(=O)C(C)(C)S(=O)(=O)CC | 5.54% (inactive) |  |
| O=C1c2ccccc2C(=O)c2ccccc21 | 4.97% (inactive) |  |
| COC(=O)c1ccccc1S(=O)(=O)NC(=O)Nc1nc(C)cc(C)n1 | -0.714% (inactive) |  |
| CCCCc1c(C)nc(NCC)[nH]c1=O | 4.57% (inactive) |  |
| CCOP(=S)(OCC)Oc1nc(Cl)n(C(C)C)n1 |  | 10.9 µM (active) |
| CCC1(c2ccccc2)C(=O)NC(=O)NC1=O |  | inactive |
| Nc1cc2c3c(c1)C(c1ccccc1)=N[C@@H](NC(=O)c1cccnc1)C(=O)N3CC2 | 7.71% (inactive) |  |
| CC(C1CC1)C(O)(Cn1cncn1)c1ccc(Cl)cc1 (stereo not drawn) | 0.84% (inactive) |  |
| C1CCC(C2CCCCC2)CC1 | -0.601% (inactive) |  |
| C#CCN1C(=O)COc2cc(F)c(N3C(=O)C4=C(CCCC4)C3=O)cc21 | 3.39% (inactive) |  |
| COc1cc(OC)nc(Oc2cccc(Oc3nc(OC)cc(OC)n3)c2C(=O)O)n1 | -0.0823% (inactive) |  |
| CCC(C)(C)c1cc(-n2nc3ccccc3n2)c(O)c(C(C)(C)CC)c1 | -2.58% [at 95 µM] (inactive) |  |
| [Cl][Sn]([Cl])([Cl])[Cl] | 1.99% [at 95 µM] (inactive) |  |
| CNC(=O)Oc1c(C(C)(C)C)cc(C)cc1C(C)(C)C | -0.528% (inactive) |  |
| CSc1nc(N=[N+]=[N-])nc(NC(C)C)n1 | 1.6% (inactive) |  |

| SMILES | activation | Potency |
| --- | --- | --- |
| Cc1ncsc1CCCl | -1.38% (inactive) |  |
| CCCSC(=O)Cl | -0.985% [at 95 µM] (inactive) |  |
| COC(=O)C(C)Oc1ccc(Oc2ccc(Cl)cc2Cl)cc1 (stereo not drawn) | -0.582% (inactive) |  |
| CCOC(=O)CP(=O)(OCC)OCC | 1.03% (inactive) |  |
| CN1CCN(C(=O)O[C@H]2c3nccnc3C(=O)N2c2ccc(Cl)cn2)CC1 | -0.438% (inactive) |  |
| CC(COc1ccc(Oc2ccccc2)cc1)Oc1ccccn1 (stereo not drawn) | 7.4% (inactive) |  |
| CCN(Cc1ccc(Cl)nc1)/C(=C/[N+](=O)[O-])NC | 0.73% (inactive) |  |
| CCCSP(=S)(OCC)Oc1ccc(Cl)cc1Cl (stereo not drawn) |  | 54.5 µM (active) |
| CC1CCCCC1NC(=O)Nc1ccccc1 (stereo not drawn) | 2.66% (inactive) |  |
| NC(=O)c1cc([N+](=O)[O-])cc([N+](=O)[O-])c1 | -0.553% (inactive) |  |
| Cc1nnc2n1-c1sc(CCC(=O)N3CCOCC3)cc1C(c1ccccc1Cl)=NC2 |  | inactive |
| CC(CCc1ccccc1)NC(C)C(O)c1ccc(O)cc1 (stereo not drawn) | 1.79% (inactive) |  |
| Cc1cccc(C#N)c1 | -1.25% (inactive) |  |
| ClC(Cl)Br | 0.414% [at 95 µM] (inactive) |  |
| c1cc2c(c(N3CCNCC3)c1)OCCO2 | -0.225% (inactive) |  |
| CN1C(=S)CN=C(c2ccccc2)c2cc(Cl)ccc21 | -0.266% (inactive) |  |
| CC1(C)C(=O)NC(=O)NC1=O | -0.169% (inactive) |  |
| CS(=O)(=O)c1cc(C(F)(F)F)ccc1C(=O)c1cnoc1C1CC1 | 6.63% (inactive) |  |

Tested on: not listed separately
Assay: qHTS assay to identify small molecule that activate the aryl hydrocarbon receptor (AhR) signaling pathway - cell viability counter screen (AID 743086);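 note: HepG2 liver cells carrying the AhR DRE luciferase reporter; nearly all actives have a fitted effect of over 45% in size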
Conditions: HepG2-AhR-luc viability, CellTiter-Fluor, 24 h; series mostly up to 70.3 µM; viability change, negative = cytotoxic: at the top concentration
Procedure, shortened: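 HepG2-AhR-luc (HG2L7.5c1) cells, 4000/well, treated 24 h at 37 C with compound; viability measured as CellTiter-Fluor fluorescence after 30 min in the same wells as the luciferase read.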

| SMILES | viability change, negative = cytotoxic | outcome |
| --- | --- | --- |
| O=[N+]([O-])c1ccc(CBr)cc1 | 8.85% [at 95 µM] (inactive) |  |
| CC(Cl)(Cl)[N+](=O)[O-] | -4.31% (inactive) |  |
| CC(C)CP(=S)(S)CC(C)C | -1.74% (inactive) |  |
| COC(=O)c1c(C(F)F)nc(C(F)(F)F)c(C2=NCCS2)c1CC(C)C | -8.34% (inactive) |  |
| CCS(=O)(=O)C(C)(C)S(=O)(=O)CC | 1.42% (inactive) |  |
| O=C1c2ccccc2C(=O)c2ccccc21 | -0.0506% (inactive) |  |
| COC(=O)c1ccccc1S(=O)(=O)NC(=O)Nc1nc(C)cc(C)n1 | -4.39% (inactive) |  |
| CCCCc1c(C)nc(NCC)[nH]c1=O | 21% (inactive) |  |
| CCOP(=S)(OCC)Oc1nc(Cl)n(C(C)C)n1 | 0.232% (inactive) |  |
| CCC1(c2ccccc2)C(=O)NC(=O)NC1=O |  | inactive |
| Nc1cc2c3c(c1)C(c1ccccc1)=N[C@@H](NC(=O)c1cccnc1)C(=O)N3CC2 | -0.124% (inactive) |  |
| CC(C1CC1)C(O)(Cn1cncn1)c1ccc(Cl)cc1 (stereo not drawn) | 6.26% (inactive) |  |
| C1CCC(C2CCCCC2)CC1 | -4.33% (inactive) |  |
| C#CCN1C(=O)COc2cc(F)c(N3C(=O)C4=C(CCCC4)C3=O)cc21 | -5.26% (inactive) |  |
| COc1cc(OC)nc(Oc2cccc(Oc3nc(OC)cc(OC)n3)c2C(=O)O)n1 | 1.43% (inactive) |  |
| CCC(C)(C)c1cc(-n2nc3ccccc3n2)c(O)c(C(C)(C)CC)c1 | -0.807% [at 95 µM] (inactive) |  |
| [Cl][Sn]([Cl])([Cl])[Cl] | 0.175% [at 95 µM] (inactive) |  |
| CNC(=O)Oc1c(C(C)(C)C)cc(C)cc1C(C)(C)C | -1.4% (inactive) |  |
| CSc1nc(N=[N+]=[N-])nc(NC(C)C)n1 | 0.316% (inactive) |  |

| SMILES | viability change, negative = cytotoxic | outcome |
| --- | --- | --- |
| Cc1ncsc1CCCl | 15.2% (inactive) |  |
| CCCSC(=O)Cl | 1.54% [at 95 µM] (inactive) |  |
| COC(=O)C(C)Oc1ccc(Oc2ccc(Cl)cc2Cl)cc1 (stereo not drawn) | 1.18% (inactive) |  |
| CCOC(=O)CP(=O)(OCC)OCC | 0.766% (inactive) |  |
| CN1CCN(C(=O)O[C@H]2c3nccnc3C(=O)N2c2ccc(Cl)cn2)CC1 | 9.78% (inactive) |  |
| CC(COc1ccc(Oc2ccccc2)cc1)Oc1ccccn1 (stereo not drawn) | 20.7% (inactive) |  |
| CCN(Cc1ccc(Cl)nc1)/C(=C/[N+](=O)[O-])NC | -2.65% (inactive) |  |
| CCCSP(=S)(OCC)Oc1ccc(Cl)cc1Cl (stereo not drawn) | 0.996% (inactive) |  |
| CC1CCCCC1NC(=O)Nc1ccccc1 (stereo not drawn) | -2.71% (inactive) |  |
| NC(=O)c1cc([N+](=O)[O-])cc([N+](=O)[O-])c1 | 13.7% (inactive) |  |
| Cc1nnc2n1-c1sc(CCC(=O)N3CCOCC3)cc1C(c1ccccc1Cl)=NC2 |  | inactive |
| CC(CCc1ccccc1)NC(C)C(O)c1ccc(O)cc1 (stereo not drawn) | -3.9% (inactive) |  |
| Cc1cccc(C#N)c1 | 8.59% (inactive) |  |
| ClC(Cl)Br | -9.73% [at 95 µM] (inactive) |  |
| c1cc2c(c(N3CCNCC3)c1)OCCO2 | 1.89% (inactive) |  |
| CN1C(=S)CN=C(c2ccccc2)c2cc(Cl)ccc21 | -6.89% (inactive) |  |
| CC1(C)C(=O)NC(=O)NC1=O | -6.27% (inactive) |  |
| CS(=O)(=O)c1cc(C(F)(F)F)ccc1C(=O)c1cnoc1C1CC1 | 2.6% (inactive) |  |

From PubChem BioAssay (Tox21)
